# Reference: PubChem BioAssay (NCATS)
# Inconclusive results are not listed. Entries that show only a call come without a potency. Unmarked numbers belong to inactive results. Active and inactive are the calls of the source. Calls come from the whole dose curve; as a rule, active = well fitted curve in the direction sought with a large enough effect; inconclusive = small, poorly fitted or top-dose-only effect, or another doubt; inactive = no such curve, though single readings can be large; an effect the other way counts as inactive or inconclusive.
# Assays:
# [1] = Quantitative High-Throughput drug screen in 47 multiple myeloma cell lines against the NCATS MIPE library collection: NCIH929_DSMZ cell viability assay (AID 1918978); note: nearly all actives have a fitted effect of over 35% in size; note: potency is the fitted concentration of half-maximal effect
# How it was run: (§1)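 Cells were exposed to library compounds for 48 hours, after which ATP was measured by CellTiter-Glo. Signal was taken as median relative luminescence units.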
# [2] = Quantitative High-Throughput drug screen in 47 multiple myeloma cell lines against the NCATS MIPE library collection: OCIMY1_PLB cell viability assay (AID 1918979); note: nearly all actives have a fitted effect of over 35% in size; note: potency is the fitted concentration of half-maximal effect
# How it was run: as §1
# [3] = Quantitative High-Throughput drug screen in 47 multiple myeloma cell lines against the NCATS MIPE library collection: MM1S_ATCC cell viability assay (AID 1918980); note: nearly all actives have a fitted effect of over 45% in size; note: potency is the fitted concentration of half-maximal effect
# How it was run: as §1
# [4] = Quantitative High-Throughput drug screen in 47 multiple myeloma cell lines against the NCATS MIPE library collection: L363_DSMZ cell viability assay (AID 1918984); note: nearly all actives have a fitted effect of over 40% in size; note: potency is the fitted concentration of half-maximal effect
# How it was run: as §1
# [5] = Quantitative High-Throughput drug screen in 47 multiple myeloma cell lines against the NCATS MIPE library collection: OCIMY7_PLB cell viability assay (AID 1918987); details: OCI-MY7 myeloma viability, CellTiter-Glo ATP, 48 h; viability (% of DMSO): at 45.8 µM (top of the series); note: nearly all actives have a fitted effect of over 65% in size; note: potency is the fitted concentration of half-maximal effect
# How it was run: as §1
# [6] = Quantitative High-Throughput drug screen in 47 multiple myeloma cell lines against the NCATS MIPE library collection: OCIMY5_PLB cell viability assay (AID 1918988); note: nearly all actives have a fitted effect of over 65% in size; note: potency is the fitted concentration of half-maximal effect
# How it was run: as §1
# [7] = Quantitative High-Throughput drug screen in 47 multiple myeloma cell lines against the NCATS MIPE library collection: OPM1_PLB cell viability assay (AID 1918989); note: nearly all actives have a fitted effect of over 40% in size; note: potency is the fitted concentration of half-maximal effect
# How it was run: as §1
# [8] = Quantitative High-Throughput drug screen in 47 multiple myeloma cell lines against the NCATS MIPE library collection: U266_ATCC cell viability assay (AID 1919864); note: nearly all actives have a fitted effect of over 35% in size; note: potency is the fitted concentration of half-maximal effect
# How it was run: as §1
# [9] = Quantitative High-Throughput drug screen in 47 multiple myeloma cell lines against the NCATS MIPE library collection: XG6_PLB cell viability assay (AID 1919865); note: nearly all actives have a fitted effect of over 40% in size; note: potency is the fitted concentration of half-maximal effect
# How it was run: as §1
# [10] = Quantitative High-Throughput drug screen in 47 multiple myeloma cell lines against the NCATS MIPE library collection: XG1_PLB cell viability assay (AID 1919866); note: nearly all actives have a fitted effect of over 35% in size; note: potency is the fitted concentration of half-maximal effect
# How it was run: as §1
# [11] = Quantitative High-Throughput drug screen in 47 multiple myeloma cell lines against the NCATS MIPE library collection: VP6_DJ cell viability assay (AID 1919867); note: nearly all actives have a fitted effect of over 40% in size; note: potency is the fitted concentration of half-maximal effect
# How it was run: as §1
# [12] = Quantitative High-Throughput drug screen in 47 multiple myeloma cell lines against the NCATS MIPE library collection: UTMC2_PLB cell viability assay (AID 1919868); details: CellTiter-Glo ATP luminescence, 48 h; viability (% of DMSO control): at 45.8 µM (top of the series); note: nearly all actives have a fitted effect of over 55% in size; note: potency is the fitted concentration of half-maximal effect
# How it was run: as §1
# [13] = Quantitative High-Throughput drug screen in 47 multiple myeloma cell lines against the NCATS MIPE library collection: PE2_PLB cell viability assay (AID 1919869); note: nearly all actives have a fitted effect of over 35% in size; note: potency is the fitted concentration of half-maximal effect
# How it was run: as §1
# [14] = Quantitative High-Throughput drug screen in 47 multiple myeloma cell lines against the NCATS MIPE library collection: MM1R_ATCC cell viability assay (AID 1918981); note: nearly all actives have a fitted effect of over 35% in size; note: potency is the fitted concentration of half-maximal effect
# How it was run: as §1
# [15] = Quantitative High-Throughput drug screen in 47 multiple myeloma cell lines against the NCATS MIPE library collection: KMS28PE_JCRB cell viability assay (AID 1918983); note: nearly all actives have a fitted effect of over 35% in size; note: potency is the fitted concentration of half-maximal effect
# How it was run: as §1
# [16] = Quantitative High-Throughput drug screen in 47 multiple myeloma cell lines against the NCATS MIPE library collection: KMS34_JCRB cell viability assay (AID 1918985); note: nearly all actives have a fitted effect of over 40% in size
# How it was run: as §1
# [17] = Quantitative High-Throughput drug screen in 47 multiple myeloma cell lines against the NCATS MIPE library collection: SKMM1_PLB cell viability assay (AID 1919863); details: SKMM1 myeloma viability, CellTiter-Glo ATP, 48 h; viability: hits give low values; note: nearly all actives have a fitted effect of over 35% in size; note: potency is the fitted concentration of half-maximal effect
# How it was run: as §1
# [18] = Quantitative High-Throughput drug screen in 47 multiple myeloma cell lines against the NCATS MIPE library collection: RPMI8226_ATCC cell viability assay (AID 1919871); note: nearly all actives have a fitted effect of over 30% in size; note: potency is the fitted concentration of half-maximal effect
# How it was run: as §1
# [19] = Quantitative High-Throughput drug screen in 47 multiple myeloma cell lines against the NCATS MIPE library collection: PCM6_Riken cell viability assay (AID 1919870); note: nearly all actives have a fitted effect of over 30% in size; note: potency is the fitted concentration of half-maximal effect
# How it was run: as §1
# [20] = Quantitative High-Throughput drug screen in 47 multiple myeloma cell lines against the NCATS MIPE library collection: LP1_DSMZ cell viability assay (AID 1918982); note: nearly all actives have a fitted effect of over 35% in size; note: potency is the fitted concentration of half-maximal effect
# How it was run: as §1
smiles,measurement,setting,value
C[C@]12CC[C@@H]3c4ccc(O)cc4C[C@@H](CCCCCCCCCS(=O)CCCC(F)(F)C(F)(F)F)[C@H]3[C@H]1CC[C@H]2O (stereo not given in full),Potency,[1],0.0187 µM (active)
same,Potency,[2],inactive
same,Potency,[3],2.96 µM (active)
same,Potency,[4],inactive
same,Potency,[5],5.9 µM (active)
same,Potency,[6],10.5 µM (active)
same,Potency,[7],inactive
same,Potency,[8],inactive
same,Potency,[9],6.62 µM (active)
same,Potency,[10],inactive
same,Potency,[11],inactive
same,Potency,[12],inactive
same,Potency,[13],inactive
COc1ccc2c3c1OC1C[C@@H](O)C=C[C@@]31CCN(C)C2 (stereo not given in full),Potency,[1],16.6 µM (active)
same,Potency,[2],inactive
same,Potency,[3],20.9 µM (active)
same,Potency,[14],inactive
same,Potency,[15],inactive
same,Potency,[16],inactive
same,Potency,[5],4.18 µM (active)
same,Potency,[6],10.5 µM (active)
same,Potency,[7],inactive
same,viability,[17],103%
same,Potency,[8],4.18 µM (active)
same,Potency,[10],5.9 µM (active)
same,Potency,[18],inactive
O=C(O)c1cc(O)c2c(c1)C(=O)c1cccc(O)c1C2=O,Potency,[1],inactive
same,Potency,[2],inactive
same,Potency,[3],inactive
same,Potency,[15],30.3 µM (active)
same,Potency,[6],48.1 µM (active)
same,Potency,[7],inactive
same,Potency,[9],inactive
same,Potency,[10],inactive
same,Potency,[11],inactive
same,Potency,[13],inactive
same,Potency,[19],inactive
same,Potency,[18],42.9 µM (active)
CS(=O)c1ccc(-c2nc(-c3ccc(F)cc3)c(-c3ccncc3)[nH]2)cc1 (stereo not given),Potency,[1],5.4 µM (active)
same,Potency,[2],inactive
same,Potency,[3],38.2 µM (active)
same,Potency,[15],inactive
same,Potency,[4],24.1 µM (active)
same,Potency,[5],9.59 µM (active)
same,Potency,[6],19.1 µM (active)
same,Potency,[7],48.1 µM (active)
same,Potency,[9],42.9 µM (active)
same,Potency,[10],38.2 µM (active)
same,Potency,[11],7.62 µM (active)
same,Potency,[12],34 µM (active)
same,Potency,[13],30.3 µM (active)
O=C(Nc1c(Cl)cncc1Cl)c1ccc(OC(F)F)c(OCC2CC2)c1,Potency,[1],23.5 µM (active)
same,Potency,[2],0.0012 µM (active)
same,Potency,[3],23.5 µM (active)
same,Potency,[14],inactive
same,Potency,[15],inactive
same,Potency,[4],inactive
same,Potency,[7],inactive
same,viability,[17],111%
same,Potency,[8],inactive
same,Potency,[10],18.7 µM (active)
same,Potency,[18],inactive
CCC(CC)[C@H](NC(C)=O)[C@@H]1[C@H](O)[C@@H](C(=O)O)C[C@@H]1N=C(N)N,Potency,[1],inactive
same,Potency,[2],inactive
same,Potency,[3],inactive
same,Potency,[15],inactive
same,Potency,[4],inactive
same,Potency,[16],inactive
same,Potency,[7],inactive
same,Potency,[9],inactive
same,Potency,[10],inactive
same,Potency,[11],4.18 µM (active)
same,Potency,[13],inactive
same,Potency,[19],inactive
COc1cc2c(cc1OC)CN(CCc1ccc(NC(=O)c3cc(OC)c(OC)cc3NC(=O)c3cnc4ccccc4c3)cc1)CC2,Potency,[1],8.33 µM (active)
same,Potency,[2],inactive
same,Potency,[3],2.64 µM (active)
same,Potency,[20],inactive
same,Potency,[4],inactive
same,Potency,[16],inactive
same,Potency,[5],6.62 µM (active)
same,Potency,[7],14.8 µM (active)
same,viability,[17],118%
same,Potency,[8],5.26 µM (active)
same,Potency,[9],18.7 µM (active)
same,Potency,[10],20.9 µM (active)
same,Potency,[13],26.4 µM (active)
same,Potency,[19],18.7 µM (active)
same,Potency,[18],0.418 µM (active)
O=C(OCC#CCSc1nnc(-c2cccc3ccccc23)o1)c1cc2ccccc2s1,Potency,[1],inactive
same,Potency,[2],inactive
same,Potency,[3],inactive
same,Potency,[20],inactive
same,Potency,[15],inactive
same,Potency,[4],inactive
same,Potency,[5],inactive
same,Potency,[7],inactive
same,Potency,[8],inactive
same,Potency,[9],inactive
same,Potency,[10],inactive
same,Potency,[11],inactive
same,Potency,[13],inactive
O=C(CCN1CCN(C(=O)OCc2cc(Cl)cc(Cl)c2)CC1)c1ccc2[nH]c(=O)oc2c1,Potency,[1],inactive
same,Potency,[2],inactive
same,Potency,[3],13.2 µM (active)
same,Potency,[14],18.7 µM (active)
same,Potency,[15],inactive
same,viability,[17],136%
same,Potency,[8],inactive
same,Potency,[9],inactive
same,Potency,[11],inactive
same,Potency,[13],inactive
same,Potency,[19],inactive
same,Potency,[18],inactive
COc1ccc(-c2coc3cc(O)ccc3c2=O)cc1,Potency,[1],inactive
same,Potency,[2],inactive
same,Potency,[3],inactive
same,Potency,[14],inactive
same,Potency,[16],inactive
same,Potency,[5],inactive
same,Potency,[7],inactive
same,Potency,[8],inactive
same,Potency,[9],inactive
same,Potency,[10],inactive
same,Potency,[11],inactive
same,Potency,[13],inactive
same,Potency,[19],inactive
same,Potency,[18],inactive
Cc1cc(OCCCc2c(C(=O)O)n(Cc3cccnc3)c3c(-c4c(COc5ccc(N6CCN([S+](C)(=O)[O-])CC6)cc5)nn(C)c4C)cccc23)cc(C)c1Cl,Potency,[1],3.32 µM (active)
same,Potency,[2],13.2 µM (active)
same,Potency,[3],18.7 µM (active)
same,Potency,[20],14.8 µM (active)
same,Potency,[15],23.5 µM (active)
same,Potency,[4],inactive
same,Potency,[6],23.5 µM (active)
same,Potency,[17],23.5 µM (active)
same,Potency,[8],3.32 µM (active)
same,Potency,[9],20.9 µM (active)
same,Potency,[13],18.7 µM (active)
same,Potency,[19],20.9 µM (active)
CN1[C@@H]2CCC[C@@H]1CC(NC(=O)c1nn(C)c3ccccc13)C2 (stereo not given in full),Potency,[1],inactive
same,Potency,[3],inactive
same,Potency,[14],inactive
same,Potency,[20],inactive
same,Potency,[15],inactive
same,Potency,[4],inactive
same,Potency,[16],inactive
same,Potency,[6],inactive
same,Potency,[7],inactive
same,viability,[17],111%
same,Potency,[9],inactive
same,Potency,[10],inactive
same,Potency,[13],inactive
same,Potency,[19],inactive
same,Potency,[18],inactive
